Source: PubChem BioAssay
ABHD5-PLIN5 inh – blocks binding of human ABHD5 to perilipin-5 | AID 602281 | 360,000 tested, 0.78% active | Split G. princeps luciferase complementation, luminescence, 4 h | inhibition, % at 4 µM;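 active means inhibition above the mean inhibition across every tested compound plus 3 SD, cut at about 22% in these data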
TLR9-MyD88 block – inhibitors of human TLR9-MyD88 binding; inhibition, % at 4.98 µM; 340,000 tested, 0.21% active; AID 504734; Q9NR96+Q99836; CHO BLA complementation TLR9-MyD88, CCF4 FRET ratio;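 active means inhibition above the mean over all tested compounds plus 3 SD, cut at about 21% in these data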
PRMT1 FP inh – inhibitors of human PRMT1 | Q99873 | recombinant PRMT1, activity-based probe fluorescence polarization | inhibition, % at 2.79 µM | 370,000 tested, 1.3% active;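 active means inhibition above about 21% made by adding two undisclosed values, limit read from the data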
TLR4-MyD88 BLA – blocks binding of human TLR4 to MyD88; HeLa CL3-4 TLR4/MyD88 BLA complementation, FRET ratio; inhibition, % at 8.4 µM; 200,000 tested, 0.18% active; AID 861; in the data active means inhibition above about 25%
Granule exo inh – blocks lytic granule exocytosis; inhibition, % at 10 µM; AID 651702; TALL-104 LAMP-1 surface exposure, flow cytometry; cells stimulated with thapsigargin and PMA; 360,000 tested, 0.66% active;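 active means inhibition above about 55%, limit read from the data; inconclusive means no clear call, values can overlap the other calls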
NOD2-RIPK2 inh – blocks binding of human NOD2 to RIPK2 | O43353 | CHO BLA complementation NOD2-RIPK2, CCF4 ratio | inhibition, % at 4.98 µM | 360,000 tested, 0.38% active; in the data active means inhibition above about 21%
TLR4 MyD88 cnf – TLR4-MyD88 interaction inhibition confirmed | shares compounds with TLR4-MyD88 BLA | HeLa CL3-4 BLA complementation, CCF4 FRET ratio | inhibition, % at 8.4 µM | 350 tested, 50% active | AID 941;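 active means mean inhibition across three repeat runs above about 25% carried over from the earlier screen, limit read from the data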
BLA inhibitor ct – inhibits beta-lactamase activity, counter-screen to TLR4-MyD88 binding inhibitors | shares compounds with TLR4-MyD88 BLA | HeLa BLA reporter, CCF4 FRET ratio | inhibition, % at 8.4 µM | 350 tested, 63% active | AID 1237;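 active means mean inhibition over three repeats above about 26% taken from the earlier screen, limit read from the data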;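 further: HeLa cells stably expressing beta-lactamase reporter as counterscreen for TLR4-MyD88 inhibitors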
TLR9-MyD88 conf – confirmation of human TLR9-MyD88 binding inhibitors | shares compounds with TLR9-MyD88 block | CHO TLR9/MyD88 BLA complementation, CCF4 FRET ratio | inhibition, % at 4.98 µM | 680 tested, 51% active;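 active means mean inhibition across three repeats above about 21% taken from the earlier screen, limit read from the data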;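 further: blue over green emission ratio reports constitutive TLR9 MyD88 association via BLA complementation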
Target sequence (Q9NR96 whole entry, looked up): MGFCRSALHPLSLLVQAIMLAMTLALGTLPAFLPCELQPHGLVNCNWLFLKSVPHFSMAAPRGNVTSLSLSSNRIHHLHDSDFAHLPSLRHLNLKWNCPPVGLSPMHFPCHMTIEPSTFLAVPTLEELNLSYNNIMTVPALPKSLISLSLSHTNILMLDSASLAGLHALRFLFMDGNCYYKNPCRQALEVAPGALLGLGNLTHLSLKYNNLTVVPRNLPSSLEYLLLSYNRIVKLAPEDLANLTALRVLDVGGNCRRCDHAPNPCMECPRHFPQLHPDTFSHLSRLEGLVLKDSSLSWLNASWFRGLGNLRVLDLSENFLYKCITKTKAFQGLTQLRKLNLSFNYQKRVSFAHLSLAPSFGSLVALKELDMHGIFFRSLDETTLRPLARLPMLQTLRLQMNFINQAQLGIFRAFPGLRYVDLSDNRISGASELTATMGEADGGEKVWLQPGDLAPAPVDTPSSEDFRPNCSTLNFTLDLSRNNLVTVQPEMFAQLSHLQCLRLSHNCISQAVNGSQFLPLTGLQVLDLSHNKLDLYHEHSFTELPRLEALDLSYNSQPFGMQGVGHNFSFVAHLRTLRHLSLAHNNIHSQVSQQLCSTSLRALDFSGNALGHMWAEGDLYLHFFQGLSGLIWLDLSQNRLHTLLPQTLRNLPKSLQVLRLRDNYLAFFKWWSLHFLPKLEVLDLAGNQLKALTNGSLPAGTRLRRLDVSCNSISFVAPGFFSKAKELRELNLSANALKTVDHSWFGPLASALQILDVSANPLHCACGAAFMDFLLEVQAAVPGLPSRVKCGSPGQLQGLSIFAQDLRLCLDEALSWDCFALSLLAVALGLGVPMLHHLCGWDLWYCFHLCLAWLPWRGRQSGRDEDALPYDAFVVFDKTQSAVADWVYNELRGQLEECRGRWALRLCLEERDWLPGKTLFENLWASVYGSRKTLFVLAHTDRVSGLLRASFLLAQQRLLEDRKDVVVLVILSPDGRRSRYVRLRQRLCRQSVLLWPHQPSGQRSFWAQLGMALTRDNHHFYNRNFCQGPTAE
BLA counter-1 – non-selective beta-lactamase inhibitors in TLR9-MyD88 counter-screen; 680 tested, 7% active; CHO-BLA cells, CCF4 FRET ratio, BLA reporter; AID 540251; shares compounds with TLR9-MyD88 block; inhibition, % at 4.98 µM;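 active means mean inhibition above a 50% cutoff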;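 further: counterscreen of TLR9-MyD88 hits on CMV-driven BLA in CHO-K1 cells; higher means less blue over green ratio so more BLA blockade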
TLR9 CHO cytotox – CHO cell toxicity counter-screen for TLR9-MyD88 inhibitors; shares compounds with TLR9-MyD88 block; TLR9-MyD88 CHO cells cytotoxicity, luminescence; inhibition, % at 4.98 µM; 680 tested, 39% active; AID 588336; in the data active means inhibition above about 11%
ABHD5-PLIN5 conf – ABHD5-PLIN5 interaction inhibition, confirmed | shares compounds with ABHD5-PLIN5 inh | biochemical ABHD5-PLIN5 interaction, luminescence | inhibition, % at 4 µM | 2,200 tested, 67% active | AID 651612; in the data active means inhibition above about 23%
HNF4 counter – counter-screen for ABHD5-PLIN5 inhibitors: HNF4 split-luciferase; shares compounds with ABHD5-PLIN5 inh; HNF4 dimerization, luminescence, biochemical; inhibition, % at 4 µM; 2,200 tested, 77% active;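 active means mean inhibition across replicate wells exceeding the computed hit threshold, cut at about 13% in these data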;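 further: light from luciferase halves that rejoin when HNF4 fusion proteins dimerize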
NOD2-RIPK2 conf – NOD2-RIPK2 interaction inhibition confirmed; shares compounds with NOD2-RIPK2 inh; CHO cells, NOD2-RIPK2 BLA complementation, CCF4 FRET; inhibition, % at 4.98 µM; 1,200 tested, 70% active; AID 624370;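 active means mean inhibition across replicates above a set limit taken from the earlier primary screen, cut at about 21% in these data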
BLA counter-2 – hits BLA reporter in NOD2-RIPK2 inhibitor counterscreen | shares compounds with NOD2-RIPK2 inh | CHO BLA reporter, CCF4 FRET ratio | inhibition, % at 4.98 µM | 1,200 tested, 57% active | AID 624371;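 active means mean inhibition above the low-control mean inhibition plus three low-control SD, cut at about 11% in these data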
PRMT1 inh conf – confirmation of human PRMT1 inhibitors | shares compounds with PRMT1 FP inh | recombinant His-PRMT1, activity-based probe fluorescence polarization | inhibition, % at 2.79 µM | 3,300 tested, 42% active | AID 687036;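 active means mean inhibition across replicates above the hit cutoff derived for the earlier primary screen, cut at about 22% in these data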
Numbers stand for hits; - = inactive; ? = inconclusive; . = no result shown. Sampled rows, rich in hits. Any-hit rate of the full collection: about 2.6%.

SMILES | ABHD5-PLIN5 inh | TLR9-MyD88 block | PRMT1 FP inh | TLR4-MyD88 BLA | Granule exo inh | NOD2-RIPK2 inh | others
COC1CCC(OC2CC(C3(C)CCC4(CC(O)C(C)C(C(C)/C=C(\C)C(=O)C(C)CC(C)C(=O)O)O4)O3)OC3(OC(C4OC(O)(CO)C(C)CC4C)CC3C)C2C)OC1C (stereo unspecified) | - | - | - | . | 78 | -
COC(=O)C1=C(c2c(C)noc2C)C[C@@H]2CC[C@H]1N2C(=O)N1CCc2cc(OC)c(OC)cc2C1 | - | - | . | . | - | -
CC(=O)OC1C(O)C2=C3C4(C)C1C(C)(C)C(=O)CC4C3(O)C(OC(C)=O)C1(CC1C)C2=O (stereo unspecified) | 22 | . | - | . | - | -
C=CCn1c(O)c(C(CC)=Nc2ccc3c(c2)CCC3)c(=O)[nH]c1=O | - | - | - | . | - | -
O=C1/C(=C/c2ccccc2)C[C@@]2(O)[C@H]3Cc4ccc(O)c5c4[C@@]2(CCN3CC2CC2)C1O5 (stereo partly specified) | 65 | - | . | . | - | 35
O=C1NC(=O)N(c2ccccc2)C(=O)/C1=C\c1ccc([N+](=O)[O-])s1 | . | . | - | . | . | .
O=c1cc(C(F)(F)F)c2cc3c4c(c2o1)CCCN4CCC3 | - | 46 | 101 | 54 | - | 68 | TLR4 MyD88 cnf=49;BLA inhibitor ct=81;TLR9-MyD88 conf=51;BLA counter-1=55;TLR9 CHO cytotox=-;NOD2-RIPK2 conf=63;BLA counter-2=76
CC[C@H]1c2ccccc2[C@@H]2CC[C@H]1N2c1ccccc1 | - | . | - | . | - | -
C=CCCC[C@@H]1OC(=O)CNC(=O)C([C@@H](C)CC)NC(=O)[C@@H]2CCCN2C(=O)C([C@@H](C)CC)OC(=O)[C@H](Cc2ccccc2)N(C)C(=O)[C@H](C(C)C)NC(=O)C1(C)C (stereo partly specified) | 22 | . | - | . | - | -
C=CCn1c(O)c(C(CC)=Nc2ccc(N(C)C)cc2)c(=O)[nH]c1=O | - | . | 33 | . | - | -
CC(C)(C)OC(=O)c1c(N)n(Cc2ccco2)c2nc3ccccc3nc12 | - | - | 21 | - | - | -
Cc1cccc(N=Cc2c(O)n(-c3ccccc3C)c(=O)[nH]c2=O)c1 | - | - | - | - | - | -
C=CCn1c(O)c(C=Nc2ccc(F)cc2)c(=O)[nH]c1=O | - | - | - | . | - | -
CC(C)(C)NC(=O)CN1C(=O)[C@@H](Cc2c[nH]c3ccccc23)N=C(c2ccccc2)c2ccccc21 | . | . | - | . | . | .
CCN(CC)C1=NC(=[N+](CC)CC)c2ccccc21 | - | - | - | - | - | -
CN1C2CCC1/C(=C/c1ccccn1)C(=O)/C2=C\c1ccccn1 | 98 | 24 | - | - | 64 | 30 | TLR9-MyD88 conf=-;BLA counter-1=-;TLR9 CHO cytotox=99;ABHD5-PLIN5 conf=104;HNF4 counter=109;NOD2-RIPK2 conf=42;BLA counter-2=-
CCOC(=O)CC(SP1(=S)OCC2(CC=CCC2)CO1)C(=O)OCC (stereo unspecified) | - | - | - | . | - | -
COCCNC(=O)Cn1cc(C=C2C(=O)NC(=O)NC2=O)c2ccccc21 | 22 | - | - | . | ? | -
S=P(c1ccccc1)(c1ccccc1)c1c[n+](Cc2ccccc2)c2ccccn12 | . | . | - | . | . | .
Cc1cc(N(CCCl)CCCl)ccc1C=Cc1ccncn1 | - | 32 | - | . | - | 40 | TLR9-MyD88 conf=-;BLA counter-1=-;TLR9 CHO cytotox=-;NOD2-RIPK2 conf=26;BLA counter-2=31
C=CCCC(NC(=O)OCc1ccccc1)P(=O)(Oc1ccccc1)Oc1ccccc1 (stereo unspecified) | . | . | - | . | . | .
C=CCn1c(O)c(C=Nc2ccc(N(CC)CC)cc2)c(=O)[nH]c1=O | - | - | 22 | - | - | -
Cc1ccc(NC(=O)CC[C@H]2O[C@@H](n3cnc4c(NC(=O)c5ccccc5)ncnc43)[C@H](O)[C@@H]2O)cc1C | - | . | - | . | - | -
CC1(C)OC(c2ccccc2)=C/C(=C/C=C2C(=O)NC(=S)NC2=O)O1 | . | . | - | 67 | . | . | TLR4 MyD88 cnf=63;BLA inhibitor ct=90
CN1C(=O)N(C)C(=O)C2(Sc3ccccc3C2=O)C1=O | - | - | 27 | - | - | -
SMILES | ABHD5-PLIN5 inh | TLR9-MyD88 block | PRMT1 FP inh | TLR4-MyD88 BLA | Granule exo inh | NOD2-RIPK2 inh | others
COC(=O)[C@H]1C[C@@]2(C)c3ccccc3N[C@H]2N1 | . | . | - | . | . | .
Cc1ccccc1-n1c(/C=C/c2ccccn2)nc2ccccc2c1=O | - | - | - | . | - | -
Cc1cc2c(C(F)(F)F)cc(=O)oc2c2c1NCCC2 | - | - | 38 | 31 | - | - | TLR4 MyD88 cnf=54;BLA inhibitor ct=55;PRMT1 inh conf=58
Cc1ccccc1-n1c(O)c(C=Nc2ccc(N(C)C)cc2)c(=O)[nH]c1=O | - | - | 21 | - | - | -
CC1(C)CC(n2[nH]c(=O)c3c2NC(=O)CSC3c2ccccc2)CCO1 (stereo unspecified) | - | - | - | - | - | -
COc1ccc(OC)c(N2C(=O)NC(=O)/C(=C\c3ccc([N+](=O)[O-])s3)C2=O)c1 | - | - | 28 | - | - | -
C=CCN1C[C@H](C)N(C(c2ccc(C(=O)N(CC)CC)cc2)c2cccc(OC)c2)CC1C (stereo partly specified) | . | . | - | . | . | .
CN(C(=O)Cc1ccc(Cl)c(Cl)c1)C(CN1CCCC1)c1cccc(OCC(=O)O)c1 (stereo unspecified) | - | 23 | - | . | - | - | TLR9-MyD88 conf=-;BLA counter-1=-;TLR9 CHO cytotox=-
